Results on 10 molecules are retold here after PubChem BioAssay (Tox21).

A number with no mark means an inactive call. Records with an inconclusive call do not appear. The source made the active and inactive calls. The call rests on the fitted dose curve; in most records, active means well fitted curve in the direction sought with a large enough effect in the repeat runs; inconclusive means weak or mixed curves; inactive means no such curve, though single readings can be large; an effect the other way counts as inactive or inconclusive.

Experiment [1] is described as follows: Human pregnane X receptor (PXR) small molecule agonists, qHTS cell viability counter screen (AID 1346977). Further: nearly all actives have a fitted effect of over 50% in size. Further: potency means the concentration at half of the fitted maximal effect. The method, boiled down: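 In each well, the PXR reporter HepG2 line was checked for viability: CellTiter-Fluor reagent added 23hr post-dosing, fluorescence read after 1hr incubation at 37C.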
(In general: qHTS replaces the single test concentration by a dilution series.)

The nature of experiment [2]: Caspase-3/7 induction in HepG2 cells by small molecules, qHTS assay (AID 1346978). Further: nearly all actives have a fitted effect of over 15% in size. Summed up:
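Caspase-3/7 induction was measured by Caspase-Glo 3/7 luminescence (30 min, room temperature) after a 17 hr compound exposure of wild-type HepG2 cells seeded at 2,000 per well and pre-incubated 5 hr.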

Experiment [3] is described as follows: Caspase-3/7 induction in CHO-K1 cells by small molecules, qHTS cell viability counter screen (AID 1346979). Further: nearly all actives have a fitted effect of over 35% in size. Further: potency means the concentration at half of the fitted maximal effect. Summed up:
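Following a 5hr settling period, CHO-K1 cells at 1,500 per well received DMSO-dissolved compounds. Cell viability was quantified 16hr later by CellTiter-Fluor fluorescence, measured after 1hr with reagent at 37C.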

Experiment [4] in a line: Caspase-3/7 induction in CHO-K1 cells by small molecules, qHTS assay (AID 1346980). Further: nearly all actives have a fitted effect of over 15% in size. The method, boiled down: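 Luminescent Caspase-Glo 3/7 read (30min, room temperature) quantified apoptosis induction. Cells were wild-type CHO-K1, treated with compound for 17hr at 37 C and 5% CO2.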
Experiment [5] can be described thus: Caspase-3/7 induction in HepG2 cells by small molecules, qHTS cell viability counter screen (AID 1346981). Further: nearly all actives have a fitted effect of over 30% in size. Further: potency means the concentration at half of the fitted maximal effect. The method, boiled down:
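Fluorescence read-out of live-cell protease activity (CellTiter-Fluor) after 1 hr with reagent. This was measured in the same wells as the caspase-3/7 luminescence, on HepG2 cells exposed to DMSO-dissolved compounds for 16 hr at 37 C.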

Experiment [6] addresses Nuclear receptor subfamily 1 group I member 2 (Homo sapiens) (UniProt O75469). The experiment in a line: Human pregnane X receptor (PXR) small molecule agonists, qHTS assay (AID 1346982). Further: nearly all actives have a fitted effect of over 35% in size. Further: potency means the concentration at half of the fitted maximal effect. The method, boiled down:
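HepG2 PXR-Luc reporter line, 5% charcoal-stripped FBS; 5 hr pre-incubation, compound (DMSO) 24 hr at 37 C/5% CO2; ONE-Glo 30 min RT; luminescence read-out.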

Experiment [7] deals with Nuclear receptor subfamily 1 group I member 2 (Rattus norvegicus) (UniProt Q9R1A7). Nature of the experiment: Rat pregnane X receptor (rPXR) activation by small molecules, qHTS assay (AID 1346983). Further: nearly all actives have a fitted effect of over 20% in size. The settings on record: rPXR luciferase reporter cells, One-Glo luminescence, 24 h; max activation: stronger effect = higher value. The method, boiled down:
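Luminescent readout (One-Glo luciferase, 30 min room temperature) followed 24 hr compound treatment at 37 C of rPXR cells plated 2,000 per well and preincubated 5hr; qHTS format with compounds delivered in DMSO.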

Experiment [8] deals with Nuclear receptor subfamily 1 group I member 2 (Homo sapiens) (UniProt O75469). The experiment in a line: CYP3A4 induction through human pregnane X receptor (PXR) by small molecules, qHTS assay (AID 1346984). Further: nearly all actives have a fitted effect of over 40% in size. Further: potency means the concentration at half of the fitted maximal effect. The method, boiled down: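 HepG2-derived DPX-2 line carrying PXR plus a CYP3A4-promoter luciferase reporter; cells plated 5 hr, compound-exposed 24 hr at 37C. CYP3A4 activity probed with 3uM (final) Luciferin-IPA for 3hr, then luciferase read after One-Glo.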

The target is the same in experiment [9]. Nature of the experiment: Human pregnane X receptor (PXR) activation by small molecules, qHTS assay (AID 1346985). Further: nearly all actives have a fitted effect of over 40% in size. Further: potency means the concentration at half of the fitted maximal effect. The method, boiled down: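 DPX-2 cells (HepG2 co-transfected with a PXR response element and a CYP3A4-promoter luciferase construct) were seeded at 2,000 per well, rested 5 hr at 37C, then exposed to DMSO-dissolved compounds for 24 hr. Activation was read as luciferase luminescence.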

The target of experiment [10] is Cytochrome P450 2D6 (Homo sapiens) (UniProt P10635). Nature of the experiment: Cytochrome P450 Family 2 Subfamily D Member 6 (CYP2D6) small molecule antagonists: luciferase reporter qHTS assay (AID 1671196). Further: nearly all actives have a fitted effect of over 50% in size. Further: potency means the concentration at half of the fitted maximal effect. The method, boiled down: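 Luminogenic proluciferin substrate, CYP2D6 enzyme; 10 min RT preincubation with compound, NADPH regeneration system added, 1 h RT. Stop/detection reagent, 20 min RT, luminescence read (RLU). Signal proportional to CYP activity.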
(In general: In a reporter assay the amount or activity of a reporter protein is the signal.)

Experiment [11] has as its target Cytochrome P450 1A2 (Homo sapiens) (UniProt P05177). The experiment in a line: Cytochrome P450 Family 1 Subfamily A Member 2 (CYP1A2) small molecule antagonists: luciferase reporter qHTS assay (AID 1671199). Further: nearly all actives have a fitted effect of over 50% in size. Further: potency means the concentration at half of the fitted maximal effect. Summed up: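 Luminescence readout (relative luminescence units) after luciferin detection reagent, 20 min RT. Preceded by 1 h room-temperature CYP1A2 reaction with NADPH regeneration solution following 10 min compound preincubation with enzyme and proluciferin substrate. Furafylline positive control.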

The target of experiment [12] is Cytochrome P450 2C19 (Homo sapiens) (UniProt P33261). The experiment in a line: Cytochrome P450 Family 2 Subfamily C Member 19 (CYP2C19) small molecule antagonists: luciferase reporter qHTS assay (AID 1671197). Further: nearly all actives have a fitted effect of over 65% in size. Further: potency means the concentration at half of the fitted maximal effect. Summed up: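 First, compounds are pinned into enzyme-substrate mix and held 10 min at room temperature. Second, NADPH regeneration solution is added and plates incubate 1 h at 37C. Third, detection reagent is added and luminescence read after 20 min.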

Experiment [13] deals with Cytochrome P450 2C9 (Homo sapiens) (UniProt P11712). The experiment in a line: Cytochrome P450 Family 2 Subfamily C Member 9 (CYP2C9) small molecule antagonists: luciferase reporter qHTS assay (AID 1671198). Further: nearly all actives have a fitted effect of over 50% in size. Further: potency means the concentration at half of the fitted maximal effect. The method, boiled down: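 Enzyme-substrate mix preincubated with compound 10 min at room temperature; reaction started with NADPH regeneration solution, 1 h 37C. Luminescent luciferin product read after 20 min detection reagent.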

For experiment [14], the target named is Voltage-gated inwardly rectifying potassium channel KCNH2 (Homo sapiens) (UniProt Q12809). The experiment in a line: Human Ether-a-go-go-Related Gene (hERG) channel small molecule antagonists: fluorescence cell-based qHTS assay (AID 1671200). The method, boiled down:
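In this thallium-flux screen, overnight-cultured U2OS cells bearing the channel are dye-loaded in darkness for an hour, rested 10 min at room temperature, and then monitored kinetically at 480/540 nm for two minutes post-stimulus.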
For orientation: Block of hERG is tested as a sign of cardiac risk.

The target in experiment [15] is Cytochrome P450 3A4 (Homo sapiens) (UniProt P08684). The experiment in a line: Cytochrome P450 Family 3 Subfamily A Member 4 (CYP3A4) small molecule antagonists: luciferase reporter qHTS assay (AID 1671201). Further: nearly all actives have a fitted effect of over 50% in size. Further: potency means the concentration at half of the fitted maximal effect. Summed up: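 CYP3A4 activity was followed with a P450-Glo proluciferin substrate. Test compounds in DMSO were preincubated 10 min; NADPH regeneration then ran 1 h, and light output was read 20 min after detection reagent.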
On the % scale 0 is the no-effect control and ±100 the full control effect.

Sequence of Cytochrome P450 2C9 (Homo sapiens) (P11712 whole entry, looked up): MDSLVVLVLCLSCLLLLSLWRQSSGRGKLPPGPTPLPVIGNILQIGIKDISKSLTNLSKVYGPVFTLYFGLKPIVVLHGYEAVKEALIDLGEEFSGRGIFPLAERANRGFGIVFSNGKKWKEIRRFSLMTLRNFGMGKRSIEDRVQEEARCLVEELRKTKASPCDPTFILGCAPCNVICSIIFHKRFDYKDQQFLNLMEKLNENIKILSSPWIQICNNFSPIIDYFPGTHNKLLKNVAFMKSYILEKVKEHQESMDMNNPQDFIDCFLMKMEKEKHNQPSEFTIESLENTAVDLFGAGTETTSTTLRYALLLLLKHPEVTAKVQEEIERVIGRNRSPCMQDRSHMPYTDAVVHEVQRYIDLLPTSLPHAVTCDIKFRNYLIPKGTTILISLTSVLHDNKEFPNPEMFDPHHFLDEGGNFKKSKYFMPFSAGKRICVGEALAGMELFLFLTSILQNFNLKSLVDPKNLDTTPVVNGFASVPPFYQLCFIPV
Sequence of Cytochrome P450 3A4 (Homo sapiens) (P08684 whole entry, looked up): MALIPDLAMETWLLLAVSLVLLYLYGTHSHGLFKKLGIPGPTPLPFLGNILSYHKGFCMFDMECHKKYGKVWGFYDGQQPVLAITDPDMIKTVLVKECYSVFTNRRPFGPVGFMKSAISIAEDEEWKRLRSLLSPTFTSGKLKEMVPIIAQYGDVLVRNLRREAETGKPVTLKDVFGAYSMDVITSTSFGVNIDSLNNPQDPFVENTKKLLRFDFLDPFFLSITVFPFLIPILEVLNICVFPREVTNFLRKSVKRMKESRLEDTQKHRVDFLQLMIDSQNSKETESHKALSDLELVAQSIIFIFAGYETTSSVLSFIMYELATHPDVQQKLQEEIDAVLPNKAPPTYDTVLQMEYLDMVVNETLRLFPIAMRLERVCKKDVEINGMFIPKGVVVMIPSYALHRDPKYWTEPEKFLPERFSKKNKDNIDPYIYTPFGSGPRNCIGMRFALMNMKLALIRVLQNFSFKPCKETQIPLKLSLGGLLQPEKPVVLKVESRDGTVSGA
Sequence of Cytochrome P450 1A2 (Homo sapiens) (P05177 whole entry, looked up): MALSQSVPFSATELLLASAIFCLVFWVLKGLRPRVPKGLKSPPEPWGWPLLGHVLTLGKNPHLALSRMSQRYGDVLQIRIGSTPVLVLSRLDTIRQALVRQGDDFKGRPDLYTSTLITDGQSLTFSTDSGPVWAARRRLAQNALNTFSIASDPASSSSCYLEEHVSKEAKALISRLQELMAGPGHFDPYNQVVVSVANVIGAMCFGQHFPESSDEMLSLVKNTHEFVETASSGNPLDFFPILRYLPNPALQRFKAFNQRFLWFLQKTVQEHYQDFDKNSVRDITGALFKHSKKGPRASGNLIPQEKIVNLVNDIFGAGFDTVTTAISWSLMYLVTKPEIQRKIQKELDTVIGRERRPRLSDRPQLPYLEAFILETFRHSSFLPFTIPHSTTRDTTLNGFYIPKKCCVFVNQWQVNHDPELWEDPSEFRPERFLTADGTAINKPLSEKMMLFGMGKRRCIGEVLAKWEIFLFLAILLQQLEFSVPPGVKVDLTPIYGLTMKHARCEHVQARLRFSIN
Sequence of Cytochrome P450 2C19 (Homo sapiens) (P33261 whole entry, looked up): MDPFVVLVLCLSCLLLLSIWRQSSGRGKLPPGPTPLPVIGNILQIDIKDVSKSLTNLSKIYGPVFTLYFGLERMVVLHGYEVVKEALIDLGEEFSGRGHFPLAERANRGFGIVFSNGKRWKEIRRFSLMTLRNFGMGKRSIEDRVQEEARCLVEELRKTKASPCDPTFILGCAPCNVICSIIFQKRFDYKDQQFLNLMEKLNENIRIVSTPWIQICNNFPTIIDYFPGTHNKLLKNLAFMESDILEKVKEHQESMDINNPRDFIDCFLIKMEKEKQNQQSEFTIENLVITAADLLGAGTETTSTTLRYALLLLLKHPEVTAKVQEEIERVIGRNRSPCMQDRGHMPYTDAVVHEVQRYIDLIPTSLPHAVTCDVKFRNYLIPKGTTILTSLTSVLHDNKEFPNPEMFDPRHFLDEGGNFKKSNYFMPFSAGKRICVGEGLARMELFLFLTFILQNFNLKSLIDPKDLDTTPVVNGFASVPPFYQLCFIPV
Sequence of Nuclear receptor subfamily 1 group I member 2 (Homo sapiens) (O75469 whole entry, looked up): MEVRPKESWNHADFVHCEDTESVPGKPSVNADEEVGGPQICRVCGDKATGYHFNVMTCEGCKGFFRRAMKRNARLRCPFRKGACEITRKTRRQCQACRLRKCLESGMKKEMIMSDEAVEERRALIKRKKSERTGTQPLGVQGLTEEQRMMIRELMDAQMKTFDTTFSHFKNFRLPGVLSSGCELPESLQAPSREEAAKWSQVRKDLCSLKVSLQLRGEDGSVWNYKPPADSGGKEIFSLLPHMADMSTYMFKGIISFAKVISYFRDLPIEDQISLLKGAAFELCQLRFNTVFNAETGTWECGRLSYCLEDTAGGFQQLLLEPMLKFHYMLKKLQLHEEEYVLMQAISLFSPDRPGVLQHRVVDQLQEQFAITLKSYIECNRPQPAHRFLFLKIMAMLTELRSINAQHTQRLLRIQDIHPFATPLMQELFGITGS
Sequence of Voltage-gated inwardly rectifying potassium channel KCNH2 (Homo sapiens) (Q12809 whole entry, looked up): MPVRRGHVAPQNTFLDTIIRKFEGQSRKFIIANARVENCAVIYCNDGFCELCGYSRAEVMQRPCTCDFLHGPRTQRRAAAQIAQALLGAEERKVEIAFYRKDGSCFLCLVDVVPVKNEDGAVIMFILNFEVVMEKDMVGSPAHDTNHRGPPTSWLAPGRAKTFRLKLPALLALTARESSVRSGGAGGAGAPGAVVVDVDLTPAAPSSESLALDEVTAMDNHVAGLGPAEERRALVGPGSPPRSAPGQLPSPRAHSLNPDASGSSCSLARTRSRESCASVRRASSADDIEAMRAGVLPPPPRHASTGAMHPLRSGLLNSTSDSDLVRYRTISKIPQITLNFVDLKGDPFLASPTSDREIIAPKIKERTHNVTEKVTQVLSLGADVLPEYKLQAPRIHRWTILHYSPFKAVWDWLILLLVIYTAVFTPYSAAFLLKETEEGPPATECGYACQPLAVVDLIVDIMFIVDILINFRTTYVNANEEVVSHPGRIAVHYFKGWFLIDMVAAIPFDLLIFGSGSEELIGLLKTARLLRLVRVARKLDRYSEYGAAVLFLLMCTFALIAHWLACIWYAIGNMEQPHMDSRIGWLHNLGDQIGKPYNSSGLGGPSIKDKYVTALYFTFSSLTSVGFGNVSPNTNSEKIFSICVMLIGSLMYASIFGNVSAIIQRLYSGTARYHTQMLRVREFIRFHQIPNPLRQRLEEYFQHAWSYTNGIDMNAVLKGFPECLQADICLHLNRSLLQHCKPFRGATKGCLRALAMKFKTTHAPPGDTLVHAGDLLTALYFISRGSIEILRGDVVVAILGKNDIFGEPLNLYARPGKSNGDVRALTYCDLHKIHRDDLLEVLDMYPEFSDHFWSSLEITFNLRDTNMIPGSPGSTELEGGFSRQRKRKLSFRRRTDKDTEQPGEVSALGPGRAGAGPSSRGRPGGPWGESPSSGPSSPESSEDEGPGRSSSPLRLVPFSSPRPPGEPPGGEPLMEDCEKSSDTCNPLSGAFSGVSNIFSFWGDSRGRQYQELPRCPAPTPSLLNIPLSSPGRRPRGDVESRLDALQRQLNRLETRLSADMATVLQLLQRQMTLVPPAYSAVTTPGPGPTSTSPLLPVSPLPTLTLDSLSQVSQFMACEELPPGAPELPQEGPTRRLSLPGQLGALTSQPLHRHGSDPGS
Sequence of Cytochrome P450 2D6 (Homo sapiens) (P10635 whole entry, looked up): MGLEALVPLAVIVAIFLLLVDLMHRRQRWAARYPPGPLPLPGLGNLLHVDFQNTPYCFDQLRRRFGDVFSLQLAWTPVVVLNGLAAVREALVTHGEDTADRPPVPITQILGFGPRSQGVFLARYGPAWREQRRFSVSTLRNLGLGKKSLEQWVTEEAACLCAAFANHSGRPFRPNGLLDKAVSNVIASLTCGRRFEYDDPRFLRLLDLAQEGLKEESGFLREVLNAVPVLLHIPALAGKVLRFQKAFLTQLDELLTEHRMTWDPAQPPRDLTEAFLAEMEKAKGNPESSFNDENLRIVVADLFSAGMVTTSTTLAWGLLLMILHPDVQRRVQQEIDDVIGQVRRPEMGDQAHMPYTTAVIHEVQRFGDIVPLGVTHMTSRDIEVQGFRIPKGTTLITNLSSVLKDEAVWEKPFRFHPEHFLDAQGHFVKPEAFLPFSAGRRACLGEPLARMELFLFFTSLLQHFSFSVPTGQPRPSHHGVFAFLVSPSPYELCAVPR
Sequence of Nuclear receptor subfamily 1 group I member 2 (Rattus norvegicus) (Q9R1A7 whole entry, looked up): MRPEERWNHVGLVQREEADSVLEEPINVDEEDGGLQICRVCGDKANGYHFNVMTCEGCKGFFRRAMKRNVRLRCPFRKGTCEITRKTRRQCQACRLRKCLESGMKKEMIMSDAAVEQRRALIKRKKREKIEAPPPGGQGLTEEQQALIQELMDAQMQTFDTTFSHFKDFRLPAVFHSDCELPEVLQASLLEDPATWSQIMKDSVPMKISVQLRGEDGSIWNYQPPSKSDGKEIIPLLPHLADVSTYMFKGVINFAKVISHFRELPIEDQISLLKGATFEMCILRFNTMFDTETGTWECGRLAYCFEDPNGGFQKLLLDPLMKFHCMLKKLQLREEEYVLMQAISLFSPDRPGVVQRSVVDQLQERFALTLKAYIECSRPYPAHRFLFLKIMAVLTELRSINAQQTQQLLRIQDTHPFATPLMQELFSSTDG

With `CC(C)C=O`, the Potency result in experiment [1], in [2], in experiment [3] and in experiment [4] was “inactive” throughout.
As for `CN1CCCC(n2nc(Cc3ccc(Cl)cc3)c3ccccc3c2=O)CC1` (configuration not stated), the Potency in [1] was 13.3 µM (active); in experiment [3], 29.8 µM (active); in experiment [5] it was 26.6 µM (active); in experiment [6], 5.31 µM (active); in experiment [8], 28.2 µM (active); in experiment [9], 20 µM (active). In experiment [10], the Potency was 1.1 µM (active). Also, the Potency result in experiment [2], in experiment [4] and in [11] was “inactive” in each case. Besides, the max activation in experiment [7] is -1.86%.
Regarding `Cc1cccc(O)c1N`, the Potency result in [1], in [2], in experiment [4], in [5], in experiment [6] and in [14] was “inactive” each time. In addition, the Potency was 61.8 µM (active) in experiment [3]; 45.3 µM (active) in [10]; 40.3 µM (active) in [12]; 32 µM (active) in [13]; 10.1 µM (active) in experiment [11]; 36 µM (active) in experiment [15].
Consider `CC1=C(Br)C(=O)C(Br)=C/C1=C(/c1ccccc1S(=O)(=O)O)c1cc(Br)c(O)c(Br)c1C`, for which the Potency in experiment [1] was 20.8 µM (active); in [3], 18.6 µM (active); in [5] it was 37 µM (active); in [10], 21.6 µM (active); in experiment [12], 27.2 µM (active); in experiment [13] it was 15.3 µM (active). Besides, the figures for the Potency in experiment [11] and in experiment [15] were 19.2 µM (active) and 24.2 µM (active), respectively. The Potency entry in experiment [2], in [4] and in [6] was “inactive” each time.
With `NNC(=O)CP(=O)(c1ccccc1)c1ccccc1`, the Potency entry in experiment [1], in [2], in experiment [3], in experiment [4], in experiment [5] and in experiment [6] was “inactive” throughout. For the same molecule, the Potency result in experiment [8], in experiment [9], in [11] and in experiment [14] was “inactive” each time.
Take `NC(=O)c1ccncc1`: the Potency entry in experiment [1], in experiment [2], in experiment [3], in experiment [4], in experiment [5] and in experiment [6] was “inactive” throughout. In addition, the Potency entry in [10], in experiment [12], in experiment [13], in experiment [14] and in experiment [15] was “inactive” throughout.
In the case of `C=CCc1ccccc1OCC(O)CNC(C)C` (configuration not stated), the Potency result in experiment [1], in experiment [2], in experiment [3], in experiment [4], in experiment [5] and in experiment [6] was “inactive” in each case. The Potency result in experiment [12], in experiment [13], in [14] and in experiment [15] was “inactive” each time. Also, the Potency was 5.49 µM (active) in experiment [10] and 12.3 µM (active) in [11].
For `C=COCC(C)C`, the Potency result in experiment [1], in [2], in experiment [3], in experiment [4], in experiment [5] and in [6] was “inactive” each time. Further, the Potency entry in experiment [10], in experiment [12], in experiment [13], in experiment [11], in experiment [14] and in experiment [15] was “inactive” each time.
For `O=C(O)c1cccc(-c2noc(-c3ccccc3F)n2)c1`, the Potency entry in [1], in experiment [2], in experiment [3], in experiment [4], in [5] and in [8] was “inactive” in each case. The Potency entry in experiment [9] and in [14] was “inactive” in each case. The Potency in experiment [6] was 0.006 µM (active); in [12], 0.776 µM (active); in experiment [13], 2.45 µM (active); in [11], 4.56 µM (active).
Take `Cc1ccc2c(Br)cc(Br)c(O)c2n1`: the Potency entry in [1], in [2], in experiment [4], in experiment [5], in experiment [8] and in [10] was “inactive” each time. In addition, the Potency entry in experiment [14] and in experiment [15] was “inactive” throughout. Also, the Potency in experiment [3] is 21.1 µM (active); in [6], 11.9 µM (active); in [11], 36.3 µM (active). For the same molecule, the max activation in [7] is -3.38%.
